Measured values: PubChem BioAssay (NCATS)
A number with no mark means an inactive call. Inconclusive results are not listed. The source made the active and inactive calls. Unless noted, calls follow the shape of the dose curve; as a rule, active = well fitted curve in either direction with a large enough effect (not every such curve was filed as active); inconclusive = small, poorly fitted or top-dose-only effect, or another doubt; inactive = flat fitted curve, though single readings scatter.

Assays:
[1] = target: Lysosomal acid glucosylceramidase (Homo sapiens) (UniProt P04062); assay: Glucocerebrosidase-p2 (AID 348; in the data active = potency below about 10 µM; also: potency is read from the fitted curve at half-maximal effect); conditions: purified GBA, blue fluorogenic substrate, 40 min
Sequence of Lysosomal acid glucosylceramidase (Homo sapiens) (P04062 whole entry, looked up): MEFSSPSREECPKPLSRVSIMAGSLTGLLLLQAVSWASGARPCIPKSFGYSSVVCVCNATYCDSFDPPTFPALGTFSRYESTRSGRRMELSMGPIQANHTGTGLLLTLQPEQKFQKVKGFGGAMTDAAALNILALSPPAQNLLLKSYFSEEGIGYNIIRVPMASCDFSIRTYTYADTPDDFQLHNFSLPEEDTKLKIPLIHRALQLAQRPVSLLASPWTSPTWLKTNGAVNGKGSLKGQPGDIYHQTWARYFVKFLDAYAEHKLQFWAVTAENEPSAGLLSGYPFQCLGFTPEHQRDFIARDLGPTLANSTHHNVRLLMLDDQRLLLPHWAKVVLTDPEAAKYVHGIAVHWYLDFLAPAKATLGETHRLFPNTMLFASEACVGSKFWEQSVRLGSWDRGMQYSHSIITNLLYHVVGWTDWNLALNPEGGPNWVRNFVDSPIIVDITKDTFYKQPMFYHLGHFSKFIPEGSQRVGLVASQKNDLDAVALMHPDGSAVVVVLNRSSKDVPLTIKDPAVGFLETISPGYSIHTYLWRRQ
Summary of the method: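 Normal human glucocerebrosidase (0.2 nM) with blue fluorogenic substrate (80 uM final) in citrate/phosphate pH 5.9 with 10mM sodium taurocholate, 0.01% tween-20; 40 min RT, NaOH/glycine stop; fluorescence Ex 365/Em 440; AC50 from a titration from 0.6 nM upwards.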

[2] = AP1 Signaling Pathway (AID 357); conditions: ME-180 AP-1-bla reporter, EGF-induced, beta-lactamase ratio, 5 h; at 7.69 µM (top of the series) unless noted;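 also: ME-180 reporter cells stimulated with EGF at its EC50 level; % is scaled to controls: 0 for no effect and ±100 for the full control effect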
Summary of the method: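 First, ME-180 AP-1-bla cells were cultured overnight at 37 °C in low-serum Opti-MEM. Next, titrated compounds with EC50 EGF were incubated 5 hours. Finally, CCF4 was added for 2.5 hours and the 460/530 nm ratio recorded.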

[3] = target: Cytochrome P450 1A2 (Homo sapiens) (UniProt P05177); assay: p450-cyp1a2 (AID 410; calls by dose curve; also: potency is read from the fitted curve at half-maximal effect;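 as to activity change, negative = inhibition: -100% = full effect of reference inhibitor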); conditions: recombinant CYP1A2, luciferin-ME demethylation, luminescence; series mostly up to 11.4 µM
Sequence of Cytochrome P450 1A2 (Homo sapiens) (P05177 whole entry, looked up): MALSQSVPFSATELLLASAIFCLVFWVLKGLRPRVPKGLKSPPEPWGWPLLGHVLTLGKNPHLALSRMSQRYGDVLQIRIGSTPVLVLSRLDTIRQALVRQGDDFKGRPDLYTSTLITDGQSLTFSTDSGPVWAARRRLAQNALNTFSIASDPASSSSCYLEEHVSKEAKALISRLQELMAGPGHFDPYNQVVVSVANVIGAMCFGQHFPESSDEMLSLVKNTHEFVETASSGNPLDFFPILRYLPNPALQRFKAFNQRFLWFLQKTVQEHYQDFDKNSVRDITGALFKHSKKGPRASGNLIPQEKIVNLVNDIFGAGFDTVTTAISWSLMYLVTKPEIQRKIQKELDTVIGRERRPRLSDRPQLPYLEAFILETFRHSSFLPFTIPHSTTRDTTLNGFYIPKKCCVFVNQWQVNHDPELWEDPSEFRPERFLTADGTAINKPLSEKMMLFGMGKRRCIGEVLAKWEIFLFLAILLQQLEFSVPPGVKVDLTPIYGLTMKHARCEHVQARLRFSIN
Summary of the method: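 Read-out is luminescence from luciferin produced by CYP1A2 demethylation of Luciferin-ME (100uM, at Km). Detection reagent stopped the 60 min NADPH-dependent reaction; signals were normalized to 57 uM furafylline.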

[4] = NFAT Signaling Pathway (AID 444); conditions: Jurkat NFAT-bla M1, carbachol, beta-lactamase ratio, 5 h; at 7.69 µM (top of the series) unless noted;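 also: carbachol stimulus at about its EC50 of 1 µM final; % is scaled to controls: 0 for no effect and ±100 for the full control effect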
Summary of the method: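 Jurkat cells with NFAT-driven β-lactamase reporter and co-expressed M1 receptor, stimulated with carbachol (final 1 uM, ~EC50), compound titration, 5 h at 37 °C. CCF4 loaded 1 h at RT; 460/530 nm ratio gave %activity and AC50.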

[5] = Stat Signaling Pathway (AID 446); conditions: ME-180 SIE beta-lactamase reporter, IL-6 stimulated, 5 h; at 7.69 µM (top of the series) unless noted;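 also: ME-180 cervical cancer cells given 40 pM IL-6 alongside compound; SIE-controlled beta-lactamase reporter measured as 460/530 nm FRET emission ratio; % is scaled to controls: 0 for no effect and ±100 for the full control effect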
Summary of the method: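 Compound effects on IL-6-induced STAT reporter activity were measured in ME-180 cells. After overnight culture, cells were co-treated with 40 pM IL-6 for 5 hrs before beta-lactamase substrate loading at room temperature.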

[6] = target: Glucocorticoid receptor (Homo sapiens) (UniProt P04150); assay: GR-GFP Redistribution (AID 450;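 active = compounds whose dose series gives a full or clear partial fitted curve of increased nuclear translocation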; also: potency is read from the fitted curve at half-maximal effect); conditions: U2OS GR-GFP nuclear translocation, laser cytometry, 2 h
Sequence of Glucocorticoid receptor (Homo sapiens) (P04150 whole entry, looked up, the tested form may be a part): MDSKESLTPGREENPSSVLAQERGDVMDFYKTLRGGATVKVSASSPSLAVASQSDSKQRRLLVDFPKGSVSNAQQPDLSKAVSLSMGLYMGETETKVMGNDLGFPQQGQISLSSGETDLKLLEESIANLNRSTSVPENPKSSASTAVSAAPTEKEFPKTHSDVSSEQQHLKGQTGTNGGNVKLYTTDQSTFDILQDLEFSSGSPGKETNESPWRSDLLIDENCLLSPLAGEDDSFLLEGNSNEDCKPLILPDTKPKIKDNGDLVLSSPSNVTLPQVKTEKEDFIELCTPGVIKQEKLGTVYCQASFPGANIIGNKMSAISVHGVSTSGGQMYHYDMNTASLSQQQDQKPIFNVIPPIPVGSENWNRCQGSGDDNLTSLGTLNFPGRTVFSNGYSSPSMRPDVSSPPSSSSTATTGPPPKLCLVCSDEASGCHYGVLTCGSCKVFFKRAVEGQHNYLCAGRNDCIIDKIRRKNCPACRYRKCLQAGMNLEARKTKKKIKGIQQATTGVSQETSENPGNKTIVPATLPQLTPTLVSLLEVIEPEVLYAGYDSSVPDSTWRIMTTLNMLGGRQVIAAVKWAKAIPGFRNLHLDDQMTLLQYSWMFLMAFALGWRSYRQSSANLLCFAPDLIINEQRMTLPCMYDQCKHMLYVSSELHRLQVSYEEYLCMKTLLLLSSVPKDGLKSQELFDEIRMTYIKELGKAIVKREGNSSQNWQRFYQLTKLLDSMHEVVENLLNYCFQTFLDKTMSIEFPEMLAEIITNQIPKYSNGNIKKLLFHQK

[7] = target: Glucocorticoid receptor (Homo sapiens) (UniProt P04150); assay: GR-EFC Redistribution (AID 451; calls by dose curve; also: potency is read from the fitted curve at half-maximal effect); conditions: CHO-K1 GR-EFC translocation, beta-gal luminescence, 2 h
Summary of the method: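 CHO-K1 cells expressing nuclear EA and GR-ED fragments of b-gal; compounds titrated up to 46 uM final, 2 h at 37 C. GR nuclear translocation read as complemented b-gal luminescence after 1 h RT detection.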

[8] = target: Mitogen-activated protein kinase 10 (Mus musculus) (UniProt Q61831); assay: JNK3 AlphaScreen Assay (AID 530); conditions: JNK3 lysate, c-Jun phosphorylation; series mostly up to 11.4 µM;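 also: kinase came from lysate of stimulated human HepG2 cells; signal reports phosphorylation of biotinylated GST-cJun 1-79 at Ser73 with 10 µM ATP; % is scaled to controls: 0 for no effect and ±100 for the full control effect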
Summary of the method: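 HepG2 lysate (IL-1b/TNFa pre-activated) + biotin-GST-cJun 1-79 + anti-pSer73 cJun; cpd titration, 15 min RT; ATP 10 uM start; Tris pH 7.6, MgCl2, DTT, vanadate; beads in EDTA buffer; AlphaScreen.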

[9] = target: 3',5'-cyclic-AMP phosphodiesterase 4B (Homo sapiens) (UniProt Q07343); assay: qHTS Assay for Inhibitors of PDE-IV (AID 607; active = well fitted activation curve with a large enough effect in the main read-out, with a control signal flat, not every such curve was filed as active; also: % of control where 0% means no effect); conditions: HEK293 ACTOne CNG channel cells, membrane potential fluorescence; series mostly up to 22.9 µM
Sequence of 3',5'-cyclic-AMP phosphodiesterase 4B (Homo sapiens) (Q07343 whole entry, looked up): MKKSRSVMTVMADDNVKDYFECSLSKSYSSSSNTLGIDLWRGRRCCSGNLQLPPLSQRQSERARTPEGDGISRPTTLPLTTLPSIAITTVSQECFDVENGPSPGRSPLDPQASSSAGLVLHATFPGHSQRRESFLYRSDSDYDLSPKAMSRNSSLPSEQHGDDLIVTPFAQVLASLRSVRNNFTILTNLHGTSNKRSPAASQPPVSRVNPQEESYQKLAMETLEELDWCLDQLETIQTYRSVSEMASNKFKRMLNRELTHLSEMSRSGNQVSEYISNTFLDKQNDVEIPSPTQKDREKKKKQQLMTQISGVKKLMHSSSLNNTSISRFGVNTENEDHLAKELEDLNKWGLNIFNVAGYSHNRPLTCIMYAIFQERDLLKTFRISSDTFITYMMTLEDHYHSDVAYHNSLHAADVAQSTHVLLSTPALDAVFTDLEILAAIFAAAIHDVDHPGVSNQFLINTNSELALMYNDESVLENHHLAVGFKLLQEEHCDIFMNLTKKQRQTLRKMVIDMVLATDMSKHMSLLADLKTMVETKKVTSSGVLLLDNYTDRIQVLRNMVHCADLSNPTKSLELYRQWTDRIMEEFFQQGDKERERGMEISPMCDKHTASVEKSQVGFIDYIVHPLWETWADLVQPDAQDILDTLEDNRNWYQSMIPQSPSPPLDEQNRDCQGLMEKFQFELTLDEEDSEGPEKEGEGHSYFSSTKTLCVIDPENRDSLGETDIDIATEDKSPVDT
Summary of the method: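 ACTOne HEK293 cells carry a modified cAMP-gated CNG channel and express endogenous PDE4; plated 1000 cells/well, compounds up to 22.9 uM final. Membrane-potential dye fluorescence (ex 535/em 590) was read; parental cells received 10 uM forskolin + 100 uM RO 20-1724.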

[10] = target: Cytochrome P450 2C19 (Homo sapiens) (UniProt P33261); assay: qHTS Assay for Inhibitors and Substrates of Cytochrome P450 2C19 (AID 899; active = well fitted inhibition curve with a large enough effect; also: nearly all actives have a fitted effect of over 60% in size; also: potency is read from the fitted curve at half-maximal effect); conditions: recombinant CYP2C19, luciferin-H EGE luminescence; series mostly up to 11.4 µM
Sequence of Cytochrome P450 2C19 (Homo sapiens) (P33261 whole entry, looked up): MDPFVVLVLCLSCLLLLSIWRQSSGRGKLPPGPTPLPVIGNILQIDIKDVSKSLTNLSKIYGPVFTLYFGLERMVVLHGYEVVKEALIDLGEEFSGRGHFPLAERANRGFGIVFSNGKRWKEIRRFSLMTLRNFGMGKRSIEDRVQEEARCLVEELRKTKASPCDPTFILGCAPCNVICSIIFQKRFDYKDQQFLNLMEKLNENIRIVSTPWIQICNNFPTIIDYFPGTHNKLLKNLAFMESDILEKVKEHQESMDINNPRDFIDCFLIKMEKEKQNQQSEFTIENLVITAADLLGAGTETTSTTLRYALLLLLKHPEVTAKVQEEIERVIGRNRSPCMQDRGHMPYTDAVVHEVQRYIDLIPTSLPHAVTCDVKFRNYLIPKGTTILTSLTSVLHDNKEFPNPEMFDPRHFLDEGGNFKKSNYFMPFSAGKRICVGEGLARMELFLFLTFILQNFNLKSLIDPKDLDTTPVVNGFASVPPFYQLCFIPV
Summary of the method: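 Luminescent read-out of luciferin formed from Luciferin-H EGE (10uM, equal to KM). Enzyme 5nM in 50mM KPO4; compound added, 10 min at 37C, then NADPH regenerating system for 60 min at 37C. Full inhibition defined by 57uM ketoconazole.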

[11] = qHTS Assay for Identification of Small Molecule Agonists for Hypoxia Response Element Signaling Pathway (AID 914; active = well fitted activation curve with a large enough effect in the signal ratio, with a control signal flat, not every such curve was filed as active; the % refers to the signal ratio; also: % of control where 0% means no effect); conditions: ME-180 (cervical carcinoma) HRE-bla reporter, beta-lactamase ratio, CoCl2, 17 h; activation: active compounds read high
Summary of the method: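 HRE-bla ME-180 cells with beta-lactamase reporter under hypoxia response element, compounds with EC50 CoCl2 for 17 hours at 37 C. CCF4 substrate, 460nm/530nm emission ratio gave %Activity; AC50 from titration series.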

SMILES | Potency [1] [µM] | activity change, negative = inhibition [2] [%] | activity change, negative = inhibition [3] | activity change, negative = inhibition [4] [%] | activity, negative = inhibition [5] [%] | Potency [6] [µM] | Potency [7] [µM] | Potency [8] | Potency [9] | Potency [10] | Potency [3] | activation [11] [%]
C[N+](C)(C)c1nc(N)nc2c1ncn2[C@H]1O[C@@H](CO)[C@@H](O)[C@H]1O | > 11.4 | 6.27 | -4.9% [at 2.29 µM] | 2.16 | -3.17 | > 46 | > 9.22 | inactive | inactive | inactive | – | –
O=C(O)CCCc1ccc2ccc3ccccc3c2c1 | > 11.4 | -11.1 | – | -6.89 | -2.84 | > 46 | > 9.22 | inactive | inactive | inactive | 2 µM (active) | –
Cn1c(=O)c2c(nc(NCCNc3nc4c(c(=O)n(C)c(=O)n4C)n3C)n2C)n(C)c1=O | > 11.4 | 4.17 | – | 8.54 | 14.6 | > 46 | > 9.22 | inactive | inactive | inactive | inactive | –
NS(=O)(=O)c1ccc(N=Nc2ccc(O)c(C(=O)O)c2)cc1 | > 11.4 | -0.844 | – | -4.82 | -2.97 | > 46 | > 9.22 | inactive | inactive | – | inactive | 12.3
N=c1ccn2c(n1)O[C@H]1[C@@H](OP(=O)(O)O)[C@H](CO)O[C@H]12 | > 11.4 | 1.47 | -3.1% [at 2.29 µM] | 19.9 | -1.19 | > 46 | > 9.22 | inactive | inactive | inactive | – | –
C=C1CCO[C@@]2([C@H](O)[C@@](C)(O)CO)NC(=O)[C@]1(O)NC2=O | > 11.4 | 5.8 | -4% [at 2.29 µM] | -4.59 | 2.56 | > 46 | > 9.22 | inactive | inactive | inactive | – | –
C/C(=N\NC(=O)c1ccncc1)c1ccc2ccccc2c1O | > 11.4 | 7.91 | – | -7.25 | -3.43 | > 46 | > 9.22 | inactive | inactive | 0.501 µM (active) | 3.98 µM (active) | –
Nc1c(S(N)(=O)=O)cc(S(N)(=O)=O)cc1S(N)(=O)=O | > 11.4 | 2.78 | – | 7.97 | 1.94 | > 46 | > 9.22 | inactive | inactive | inactive | inactive | –
NC(=O)c1csc(-c2ccc(CO)o2)n1 | > 11.4 | -2.81 | – | 10.7 | 13.2 | > 46 | > 9.22 | inactive | inactive | inactive | inactive | –
CCCn1cnc2c(SCC(=O)O)nc(N)nc21 | > 11.4 | 0.287 | – | -8.4 | -4.97 | > 46 | > 9.22 | inactive | inactive | inactive | inactive | –
COc1ccc(-c2cc([C@H](O)[C@@H]3CCCCN3)c3ccccc3n2)cc1 | > 11.4 | 27.7 | -11% [at 2.29 µM] | 23.2 | 2.85 | > 46 | > 9.22 | inactive | inactive | 3.98 µM (active) | – | –
O=C(C[C@@H](c1ccccc1)N1CCCCC1)c1ccccc1 | > 11.4 | 2.69 | – | 5.6 | -14.9 | > 46 | > 9.22 | inactive | inactive | 2.51 µM (active) | 1.26 µM (active) | –
O=C(O)C/C(=C\c1ccco1)C(=O)O | > 11.4 | 8.65 | -11.8% [at 2.29 µM] | 9.1 | 7.2 | > 46 | > 9.22 | inactive | inactive | inactive | – | –
Cc1cn(CC[C@H](N)C(=O)O)c(=O)[nH]c1=O | > 11.4 | 0.888 | – | -6.68 | 16.3 | > 46 | > 9.22 | inactive | inactive | inactive | inactive | –
c1cncc(CNc2ncn[nH]2)c1 | > 11.4 | 12.7 | – | 15.3 | -1.59 | > 46 | > 9.22 | inactive | inactive | inactive | inactive | –
COc1ccc2cc(C(=O)CCC(=O)O)ccc2c1 | > 11.4 | 1.75 | – | 19.6 | 6.44 | > 46 | > 9.22 | inactive | inactive | 2 µM (active) | 0.794 µM (active) | –
O=C(SCc1cccc2ccccc12)c1ccc(Cl)cc1 | > 11.4 | 9.24 | – | -5.94 | 7 | > 46 | > 9.22 | inactive | inactive | 1.58 µM (active) | 0.794 µM (active) | –
Cn1c(=O)c2c(nc(N/N=C\c3ccccc3C(=O)O)n2C)n(C)c1=O | > 11.4 | -10.8 | – | 5.57 | 3.2 | > 46 | > 9.22 | inactive | inactive | inactive | inactive | –
Oc1ccccc1C(Sc1nc2ccccc2s1)Sc1nc2ccccc2s1 | > 11.4 | 10.8 | – | 5.9 | -11.5 | > 46 | > 9.22 | inactive | inactive | 3.16 µM (active) | 1.26 µM (active) | –
CN(C)Cc1ccc(C(C)(C)C)cc1-c1cc(C(C)(C)C)ccc1CN(C)C | > 11.4 | -1.36 | – | 6.36 | -4.38 | > 46 | > 9.22 | inactive | inactive | inactive | 3.98 µM (active) | –
Cc1ccc(S(=O)(=O)N2CCC(C(=O)O)(c3ccccc3)CC2)cc1 | > 11.4 | 0.56 | – | 2.33 | -9.97 | > 46 | > 9.22 | inactive | inactive | inactive | inactive | –
O=C(O)CCSCc1ccccc1 | > 11.4 | 4.81 | – | -0.126 | -0.355 | > 46 | > 9.22 | inactive | inactive | inactive | inactive | –
CC1(C)[C@@H]2CC[C@]1(CC(=O)O)[C@H](Cl)C2 | > 11.4 | 9.82 | – | 2.95 | 6.68 | > 46 | > 9.22 | inactive | inactive | – | inactive | 2.22
O=C(O)CC[C@@]1(c2ccccc2)NC(=O)NC1=O | > 11.4 | 3.07 | – | 8.48 | 2.02 | > 46 | > 9.22 | inactive | inactive | – | inactive | -0.349
NC(=O)Nc1n[nH]c(-c2ccccc2)n1 | > 11.4 | 4.22 | – | -3.57 | 2.91 | > 46 | > 9.22 | inactive | inactive | – | 3.16 µM (active) | 12.6
Cc1cc(C2(c3cc(C)c(O)c(C(=O)O)c3)OS(=O)(=O)c3ccccc32)cc(C(=O)O)c1O | > 11.4 | -7.31 | – | -1.56 | 2.58 | > 46 | > 9.22 | inactive | inactive | – | inactive | -3.84
N=C(N)SCCSC(=N)N | > 11.4 | 5.54 | – | -2.2 | 12.3 | > 46 | > 9.22 | inactive | inactive | – | 2 µM (active) | -2.21
CC(C)CCC[C@@H](C)[C@@H]1CC[C@@H]2[C@H]3CC[C@H]4C[C@@H](N)CC[C@@]4(C)[C@@H]3CC[C@]21C | > 11.4 | 13.1 | – | 26.8 | 11.5 | > 46 | > 9.22 | inactive | inactive | – | inactive | 7.37
CC(=O)O[C@]1(C)N=NC2(CCCCC2)O1 | > 11.4 | 0.791 | – | 3.95 | 16.1 | > 46 | > 9.22 | inactive | inactive | – | inactive | 14.3
